Measured values: PubChem BioAssay (EPA / NIEHS)
Where “and” joins values, the source holds several entries; their conditions need not be identical. Equal entries are not always repeated. A structure can be active in one record and inactive in another. Calls of active or inactive are those of the source. The calls were made as follows: active = hit-call score of the fitted dose curve at least 0.9, where 1 is the maximum; inactive = score below 0.9.

Legend:
[1] = read-out: TIMP metallopeptidase inhibitor 2 (TIMP2), TIMP2 (gene 7077); assay: BSK_KF3CT_TIMP2: BioMAP Diversity Plus: KF3CT Assay for TIMP metallopeptidase inhibitor 2 (TIMP2) Biomarker Activity (AID 2283071); conditions: primary human keratinocytes with fibroblasts; actives raise or lower the signal
Summary of the method: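 Keratinocyte–fibroblast co-culture, 24 h exposure; TIMP-2 ELISA, DMSO-normalised bidirectional fit. Parallel SRB (0.1%, TCA-fixed, 560 nm) total-protein staining gauges cytotoxicity.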

[2] = read-out: Transforming growth factor beta 1 (TGFb1), TGFB1 (gene 7040); assay: BSK_KF3CT_TGFb1: BioMAP Diversity Plus: KF3CT Assay for Transforming growth factor beta 1 (TGFb1) Biomarker Activity (AID 2283072); conditions: primary human keratinocytes with fibroblasts; actives raise or lower the signal
Summary of the method: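 Signal changes in either direction, relative to DMSO, define activity here. TGF-b1 is read by ELISA from a human keratinocyte-fibroblast co-culture 24 h post-dose.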

[3] = read-out: C-C motif chemokine 2 (Homo sapiens) (UniProt P13500); assay: BSK_KF3CT_MCP1: BioMAP Diversity Plus: KF3CT Assay for Monocyte Chemoattractant Protein 1 (MCP1/CCL2) Biomarker Activity (AID 2283073); conditions: primary human keratinocytes with fibroblasts; actives raise or lower the signal
Summary of the method: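 Human keratinocyte plus foreskin fibroblast primary co-culture exposed to chemical for 24 h. MCP-1 levels measured by ELISA. Bidirectional curve fitting relative to DMSO negative control as baseline.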

[4] = read-out: Matrix Metallopeptidase 9 (MMP9), MMP9 (gene 4318); assay: BSK_KF3CT_MMP9: BioMAP Diversity Plus: KF3CT Assay for Matrix Metallopeptidase 9 (MMP9) Biomarker Activity (AID 2283074); conditions: primary human keratinocytes with fibroblasts; actives raise or lower the signal;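 as to AC50: MMP9 protein level quantified by ELISA in the co-culture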
Summary of the method: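 Human keratinocyte and foreskin fibroblast co-culture exposed to chemicals for 24 h; MMP9 biomarker measured by ELISA, bidirectional fitting relative to DMSO; cytotoxicity tracked by SRB total protein staining in parallel cultures.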

[5] = read-out: urokinase plasminogen activator (uPA), PLAU (gene 5328); assay: BSK_KF3CT_uPA: BioMAP Diversity Plus: KF3CT Assay for urokinase plasminogen activator (uPA) Biomarker Activity (AID 2283075); conditions: primary human keratinocytes with fibroblasts; actives raise or lower the signal
Summary of the method: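 Primary human keratinocyte/foreskin fibroblast co-culture exposed to chemical; uPA measured by ELISA at 24 h. Bidirectional fit versus DMSO, with parallel SRB total-protein staining for cytotoxicity.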

CD40, CD40 (gene 958) = assay: BSK_LPS_CD40: BioMAP Diversity Plus: LPS Assay for CD40 Biomarker Activity (AID 2283076); conditions: primary human HUVEC with PBMC; actives raise or lower the signal
Summary of the method: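 Primary human umbilical vein endothelial cells co-cultured with peripheral blood mononuclear cells, LPS-stimulated, were dosed with chemical and read 24 h later. CD40 levels were measured by ELISA and fitted bidirectionally against DMSO as negative control and baseline.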

[6] = read-out: E-selectin (Homo sapiens) (UniProt P16581); assay: BSK_LPS_Eselectin: BioMAP Diversity Plus: LPS Assay for Eselectin Biomarker Activity (AID 2283077); conditions: primary human HUVEC with PBMC; actives raise or lower the signal
Summary of the method: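 Human umbilical vein endothelial cells co-cultured with peripheral blood mononuclear cells under LPS stimulation; E-selectin measured by ELISA 24 h after chemical dosing. Activity fitted bidirectionally against DMSO as negative control and baseline.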

[7] = read-out: Interleukin-8 (IL8), CXCL8 (gene 3576); assay: BSK_LPS_IL8: BioMAP Diversity Plus: LPS Assay for Interleukin-8 (IL8) Biomarker Activity (AID 2283078); conditions: primary human HUVEC with PBMC; actives raise or lower the signal
Summary of the method: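 Human umbilical vein endothelial cells co-cultured with PBMC were stimulated with LPS; IL-8 levels were measured by ELISA 24 h after chemical dosing. Activity was fitted bidirectionally against DMSO as negative control and baseline.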

[8] = BSK_LPS_SRB: Viability Assessment in the BioMAP Diversity Plus: LPS Assay (AID 2283079); conditions: primary human HUVEC with PBMC;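 also: total protein by sulforhodamine B absorbance as a cytotoxicity measure; measured one day after compound addition; fitted in both directions against DMSO so loss or gain of signal counts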
Summary of the method: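 Human umbilical vein endothelial cells co-cultured with PBMC (LPS system) were dosed for 24 h. Total protein was stained with 0.1% sulforhodamine B after 10% TCA fixation, read at 560 nm, and fitted bidirectionally against DMSO baseline.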

[9] = read-out: Interleukin-1 alpha (IL1a), IL1A (gene 3552); assay: BSK_LPS_IL1a: BioMAP Diversity Plus: LPS Assay for Interleukin-1 alpha (IL1a) Biomarker Activity (AID 2283080); conditions: primary human HUVEC with PBMC; actives raise or lower the signal
Summary of the method: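 Human umbilical vein endothelial cells co-cultured with peripheral blood mononuclear cells were LPS-stimulated and exposed to test chemicals for 24 h. IL-1 alpha was quantified by ELISA, with bidirectional curve fitting against DMSO as the negative control and baseline.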

Sequence of E-selectin (Homo sapiens) (P16581 whole entry, looked up): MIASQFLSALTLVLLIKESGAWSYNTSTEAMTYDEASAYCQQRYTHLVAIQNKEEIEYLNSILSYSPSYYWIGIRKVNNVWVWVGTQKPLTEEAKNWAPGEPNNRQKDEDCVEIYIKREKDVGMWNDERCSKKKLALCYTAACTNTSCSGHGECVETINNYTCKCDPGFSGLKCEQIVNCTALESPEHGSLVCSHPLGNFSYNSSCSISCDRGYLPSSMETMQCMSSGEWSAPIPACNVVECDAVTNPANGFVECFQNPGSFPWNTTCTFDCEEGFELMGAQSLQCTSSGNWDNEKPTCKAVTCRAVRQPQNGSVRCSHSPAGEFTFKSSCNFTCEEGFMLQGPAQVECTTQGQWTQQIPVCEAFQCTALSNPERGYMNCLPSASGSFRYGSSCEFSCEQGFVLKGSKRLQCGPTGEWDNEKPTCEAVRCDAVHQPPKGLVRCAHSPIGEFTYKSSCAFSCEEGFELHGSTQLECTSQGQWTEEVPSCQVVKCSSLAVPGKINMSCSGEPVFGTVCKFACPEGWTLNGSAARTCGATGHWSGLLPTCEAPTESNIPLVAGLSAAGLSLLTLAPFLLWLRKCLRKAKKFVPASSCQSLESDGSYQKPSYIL

In the case of `COC(=O)C=C(C)OP(=O)(OC)OC`, the outcome [1] was “inactive”, the outcome [2] was “inactive” and the outcome [3] was “inactive”. For the same molecule, the outcome [4] was “inactive”, the outcome [5] was “inactive” and the outcome (CD40, CD40 (gene 958)) was “inactive”. The outcome [6] was “inactive”, the outcome [7] was “inactive” and the outcome [8] was “inactive”.
With `C=CCC1=C(C)[C@@H](OC(=O)[C@@H]2[C@@H](C=C(C)C)C2(C)C)CC1=O` the outcome [1] was “inactive”, the outcome [2] was “inactive” and the outcome [3] was “inactive”. The AC50 [4] was 32.6 µM (active), the outcome [5] was “inactive” and the AC50 (CD40, CD40 (gene 958)) was 29.2 µM (active). For the same molecule, the AC50 [6] was 32.4 µM (active), the AC50 [7] was 26.3 µM (active) and the AC50 [8] was 36.2 µM (active).
In the case of `N#CC(CCc1ccc(Cl)cc1)(Cn1cncn1)c1ccccc1` (centres undefined), the outcome [1] was “inactive”, the outcome [2] was “inactive” and the outcome [3] was “inactive”. For the same molecule, the outcome [4] was “inactive”, the outcome [5] was “inactive” and the outcome (CD40, CD40 (gene 958)) was “inactive”. For the same molecule, the outcome [6] was “inactive”, the outcome [7] was “inactive” and the outcome [8] was “inactive”.
In the case of `COc1nc(C)nc(NC(=O)NS(=O)(=O)c2ccccc2CCC(F)(F)F)n1`, the outcome [1] was “inactive”, the outcome [2] was “inactive” and the outcome [3] was “inactive”. The AC50 [4] was 23.7 µM (active), the outcome [4] was “inactive” and the outcome [5] was “inactive”. For the same molecule, the outcome (CD40, CD40 (gene 958)) was “inactive”, the outcome [6] was “inactive” and the outcome [7] was “inactive”. For the same molecule, the outcome [8] was “inactive”.
In the case of `CCOc1cc(Oc2ccc(C(F)(F)F)cc2Cl)ccc1[N+](=O)[O-]`, the outcome [1] was “inactive”, the outcome [2] was “inactive” and the outcome [3] was “inactive”. For the same molecule, the outcome [4] was “inactive”, the outcome [5] was “inactive” and the outcome (CD40, CD40 (gene 958)) was “inactive”. For the same molecule, the outcome [6] was “inactive”, the AC50 [7] was 11 µM (active) and the AC50 [8] was 9.65 µM (active).
For `CCCN(CCC)c1c([N+](=O)[O-])cc(S(N)(=O)=O)cc1[N+](=O)[O-]`, the AC50 [1] was 34.6 µM (active), the outcome [1] was “inactive” and the AC50 [2] was 34.4 µM (active). For the same molecule, the outcome [2] was “inactive”, the AC50 [4] was 32.8 µM (active) and the outcome [4] was “inactive”. The outcome [5] was “inactive”, the AC50 (CD40, CD40 (gene 958)) was 33.6 µM (active) [middle of 4 runs] and the AC50 [6] was 36.9 µM (active) and 32.6 µM (active) and 36.7 µM (active). For the same molecule, the outcome [6] was “inactive”, the AC50 [7] was 33.1 µM (active) [middle of 4 runs] and the AC50 [8] was 31.8 µM (active) [middle of 4 runs]. The AC50 [9] was 33.5 µM (active) [middle of 4 runs].
For `COc1nc(C)nc(NC(=O)NS(=O)(=O)c2ccccc2Cl)n1`, the AC50 [1] was 31.6 µM (active), the outcome [1] was “inactive” and the outcome [2] was “inactive”. For the same molecule, the outcome [3] was “inactive”, the outcome [4] was “inactive” and the outcome [5] was “inactive”. For the same molecule, the outcome (CD40, CD40 (gene 958)) was “inactive”, the outcome [6] was “inactive” and the outcome [7] was “inactive”. For the same molecule, the outcome [8] was “inactive”.
With `CCOC(=O)CC(SP(=S)(OC)OC)C(=O)OCC` (centres undefined) the outcome [1] was “inactive”, the outcome [2] was “inactive” and the outcome [3] was “inactive”. For the same molecule, the outcome [4] was “inactive”, the outcome [5] was “inactive” and the outcome (CD40, CD40 (gene 958)) was “inactive”. For the same molecule, the outcome [6] was “inactive”, the outcome [7] was “inactive” and the outcome [8] was “inactive”.
With `CCOC(=O)C(Cl)Cc1cc(-n2nc(C)n(C(F)F)c2=O)c(F)cc1Cl` (centres undefined) the outcome [1] was “inactive”, the outcome [2] was “inactive” and the outcome [3] was “inactive”. For the same molecule, the outcome [4] was “inactive”, the outcome [5] was “inactive” and the outcome (CD40, CD40 (gene 958)) was “inactive”. For the same molecule, the outcome [6] was “inactive”, the outcome [7] was “inactive” and the outcome [8] was “inactive”.
With `COP(=S)(OC)Oc1nc(Cl)c(Cl)cc1Cl` the outcome [1] was “inactive”, the outcome [2] was “inactive” and the outcome [3] was “inactive”. The outcome [4] was “inactive”, the outcome [5] was “inactive” and the outcome (CD40, CD40 (gene 958)) was “inactive”. The AC50 [6] was 32.5 µM (active), the outcome [7] was “inactive” and the outcome [8] was “inactive”.
In the case of `CCNc1nc(Cl)nc(NC(C)C)n1`, the outcome [1] was “inactive”, the outcome [2] was “inactive” and the outcome [3] was “inactive”. The outcome [4] was “inactive”, the outcome [5] was “inactive” and the outcome (CD40, CD40 (gene 958)) was “inactive”. The outcome [6] was “inactive”, the outcome [7] was “inactive” and the outcome [8] was “inactive”.
For `CCCCNC(=O)n1c(NC(=O)OC)nc2ccccc21`, the outcome [1] was “inactive”, the outcome [2] was “inactive” and the outcome [3] was “inactive”. The outcome [4] was “inactive”, the outcome [5] was “inactive” and the outcome (CD40, CD40 (gene 958)) was “inactive”. For the same molecule, the outcome [6] was “inactive”, the outcome [7] was “inactive” and the AC50 [8] was 7.48 µM (active).
For `Cc1c(F)c(F)c(COC(=O)C2C(/C=C(\Cl)C(F)(F)F)C2(C)C)c(F)c1F` (centres undefined), the outcome [1] was “inactive”, the outcome [2] was “inactive” and the outcome [3] was “inactive”. For the same molecule, the AC50 [4] was 2.72 µM (active), the outcome [5] was “inactive” and the AC50 (CD40, CD40 (gene 958)) was 13.7 µM (active). The outcome [6] was “inactive”, the AC50 [7] was 12.2 µM (active) and the outcome [8] was “inactive”.
For `COC(=O)C(C)Oc1ccc(Oc2ccc(Cl)cc2Cl)cc1` (centres undefined), the outcome [1] was “inactive”, the outcome [2] was “inactive” and the outcome [3] was “inactive”. For the same molecule, the AC50 [4] was 20 µM (active), the outcome [4] was “inactive” and the AC50 [5] was 21.1 µM (active) and 31.6 µM (active). For the same molecule, the outcome [5] was “inactive”, the AC50 (CD40, CD40 (gene 958)) was 29.2 µM (active) and 34.7 µM (active) and the outcome (CD40, CD40 (gene 958)) was “inactive”. For the same molecule, the outcome [6] was “inactive”, the outcome [7] was “inactive” and the outcome [8] was “inactive”.
In the case of `Oc1ccccc1-c1ccccc1`, the outcome [1] was “inactive”, the outcome [2] was “inactive” and the outcome [3] was “inactive”. The outcome [4] was “inactive”, the outcome [5] was “inactive” and the outcome (CD40, CD40 (gene 958)) was “inactive”. The outcome [6] was “inactive”, the outcome [7] was “inactive” and the outcome [8] was “inactive”.
With `CC(Oc1ccc(Cl)cc1Cl)C(=O)O` (centres undefined) the outcome [1] was “inactive”, the outcome [2] was “inactive” and the outcome [3] was “inactive”. For the same molecule, the outcome [4] was “inactive”, the outcome [5] was “inactive” and the outcome (CD40, CD40 (gene 958)) was “inactive”. The outcome [6] was “inactive”, the outcome [7] was “inactive” and the outcome [8] was “inactive”.
In the case of `COc1cnc(OC)n2nc(NS(=O)(=O)c3c(OCC(F)F)cccc3C(F)(F)F)nc12`, the outcome [1] was “inactive”, the outcome [2] was “inactive” and the outcome [3] was “inactive”. For the same molecule, the outcome [4] was “inactive”, the AC50 [5] was 29.6 µM (active) and the outcome [5] was “inactive”. The outcome (CD40, CD40 (gene 958)) was “inactive”, the outcome [6] was “inactive” and the AC50 [7] was 0.0793 µM (active). The outcome [7] was “inactive” and the outcome [8] was “inactive”.
